According to PubChem BioAssay (NCATS):
Results filed as inconclusive are left out. Some compounds were tested as several samples or in several runs, with calls that do not always agree. Active and inactive are the calls of the source. Unless noted, calls follow the shape of the dose curve; as a rule, active = well fitted curve in the direction sought with a large enough effect; inconclusive = small, poorly fitted or top-dose-only effect, or another doubt; inactive = no such curve, though single readings can be large; an effect the other way counts as inactive or inconclusive.

Experiments:
[1] = qHTS for Inhibitors of Plasmodium falciparum (DD2) proliferation (AID 504314);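 also: parasite DNA measured by SYBR Green fluorescence after red cell lysis; plate controls were DMSO vehicle for no effect and artemisinin wells for full effect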
How it was run: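 Erythrocytes infected with P. falciparum (0.3% parasitemia, 2.5% hematocrit final) were incubated with compounds for 72 h at 37C, 5% CO2. Parasite DNA was detected by SYBR Green I fluorescence after saponin/Triton lysis, normalized to artemisinin (0.29 uM) and DMSO controls.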

[2] = qHTS for Inhibitors of Plasmodium falciparum (GB4) proliferation (AID 504315); also: nearly all actives have a fitted effect of over 50% in size; also: potency is read from the fitted curve at half-maximal effect
How it was run: (§1)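 Erythrocytes infected with P. falciparum line (0.3% parasitemia, 2.5% hematocrit final) incubated with compounds 72 h at 37 °C, 5% CO2; SYBR Green lysis buffer added, fluorescence read next day. Normalized to 0.29 uM artemisinin and DMSO.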

[3] = qHTS for Inhibitors of Plasmodium falciparum (7G8) proliferation (AID 504316);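 also: series mostly up to about 6.7 µM; 0% = DMSO vehicle and -100% = 0.29 µM artemisinin full kill; nearly all actives have a fitted effect of over 65% in size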
How it was run: as §1

[4] = qHTS for Inhibitors of Plasmodium falciparum (HB3) proliferation (AID 504318);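 also: 0% = DMSO vehicle and -100% = artemisinin control; nearly all actives have a fitted effect of over 60% in size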
How it was run: as §1

[5] = qHTS for Inhibitors of Plasmodium falciparum (CP250) proliferation (AID 504320);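 also: plate controls were DMSO vehicle for no effect and 0.29 µM artemisinin control for full effect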
How it was run: as §1

[6] = target: Atrial natriuretic peptide receptor 1 (Homo sapiens) (UniProt P16066); assay: Natriuretic polypeptide receptor (hNpr1) antagonism - Pilot CMLD screen (AID 1347052; calls by dose curve;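 also: cGMP level read as GloSensor luciferase luminescence after agonist stimulation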; also: potency is read from the fitted curve at half-maximal effect)
Sequence of Atrial natriuretic peptide receptor 1 (Homo sapiens) (P16066 whole entry, looked up): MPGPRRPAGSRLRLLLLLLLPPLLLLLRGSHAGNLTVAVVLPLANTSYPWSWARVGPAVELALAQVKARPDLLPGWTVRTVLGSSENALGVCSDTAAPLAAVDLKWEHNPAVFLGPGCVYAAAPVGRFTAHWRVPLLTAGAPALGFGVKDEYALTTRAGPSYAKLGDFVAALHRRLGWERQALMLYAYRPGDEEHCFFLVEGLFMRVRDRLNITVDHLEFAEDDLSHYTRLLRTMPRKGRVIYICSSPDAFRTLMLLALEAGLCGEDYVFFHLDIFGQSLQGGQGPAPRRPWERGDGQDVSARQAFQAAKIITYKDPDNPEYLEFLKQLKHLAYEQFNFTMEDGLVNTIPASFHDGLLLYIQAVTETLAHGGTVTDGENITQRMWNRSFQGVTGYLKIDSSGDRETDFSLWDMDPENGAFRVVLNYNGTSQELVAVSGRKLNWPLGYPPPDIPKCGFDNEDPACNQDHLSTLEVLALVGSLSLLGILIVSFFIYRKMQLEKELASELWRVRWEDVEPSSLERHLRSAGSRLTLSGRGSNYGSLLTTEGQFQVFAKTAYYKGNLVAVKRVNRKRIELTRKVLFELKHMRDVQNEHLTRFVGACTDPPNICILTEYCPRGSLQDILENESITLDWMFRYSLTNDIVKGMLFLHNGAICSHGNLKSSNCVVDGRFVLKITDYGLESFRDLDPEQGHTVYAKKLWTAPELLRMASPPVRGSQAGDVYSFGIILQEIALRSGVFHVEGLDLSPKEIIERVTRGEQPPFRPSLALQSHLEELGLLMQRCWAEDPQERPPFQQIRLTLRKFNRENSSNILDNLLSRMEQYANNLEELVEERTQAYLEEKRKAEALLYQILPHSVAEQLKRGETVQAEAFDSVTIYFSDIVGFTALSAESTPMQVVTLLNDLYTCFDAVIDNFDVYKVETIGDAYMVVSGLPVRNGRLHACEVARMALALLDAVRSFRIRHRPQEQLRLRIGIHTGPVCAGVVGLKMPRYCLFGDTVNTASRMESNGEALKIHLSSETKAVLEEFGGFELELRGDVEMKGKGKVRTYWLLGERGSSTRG

CC(=O)C1=CN(CCC=Cc2ccccc2)C(=O)NC1c1ccccc1 (centres undefined)
inactive: Potency [1] | Potency [2] | Potency [3] | Potency [4] | Potency [5] | Potency [6]

COC(=O)N[C@H](C(C(=O)OC)=C(C)NCc1ccccc1)c1ccc(Cl)cc1
inactive: Potency [1] | Potency [2] | Potency [3] | Potency [4] | Potency [5] | Potency [6]

C[C@@H]1C=CCC(=O)OC[C@H](C)C(=O)OC[C@H]2O[C@H]1C=C[C@H]2O
inactive: Potency [1] | Potency [2] | Potency [3] | Potency [4] | Potency [5] | Potency [6]

COC(=O)N[C@@H](c1cccs1)C(C(C)=O)C(=O)OC (some centres undefined)
inactive: Potency [1] | Potency [2] | Potency [3] | Potency [4] | Potency [5] | Potency [6]

C=C(C(C)=O)C(O)c1ccc([N+](=O)[O-])cc1 (centres undefined)
inactive: Potency [1] | Potency [2] | Potency [3] | Potency [4] | Potency [5]
active: Potency [6] 1880 nM

COCCN1C(=O)N[C@@H](CCc2ccccc2)[C@@H](C(=O)OC)[C@H]1C
inactive: Potency [1] | Potency [2] | Potency [3] | Potency [4] | Potency [5] | Potency [6]

O=C(NN=C1C[C@@H](O)[C@H](O)[C@H]2[C@@H]3C(=O)N(C4CCCCC4)C(=O)[C@@H]3CC[C@H]12)OCc1ccccc1
inactive: Potency [1] | Potency [2] | Potency [3] | Potency [4] | Potency [5] | Potency [6]

C=CCC(O)(C#Cc1ccccc1)c1ccccc1 (centres undefined)
inactive: Potency [1] | Potency [2] | Potency [3] | Potency [4] | Potency [5] | Potency [6]

Cc1ccc(O[C@@H]2[C@H](O)CO[C@H]2C=CC#Cc2ccc(C(C)(C)C)cc2)cc1
inactive: Potency [1] | Potency [2] | Potency [3] | Potency [4] | Potency [5] | Potency [6]

CC(C)CON=C1C[C@@H](O)[C@@H](O)[C@@H]2[C@H]3C(=O)N(c4ccc(F)cc4F)C(=O)[C@@H]3CC[C@@H]12
inactive: Potency [1] | Potency [2] | Potency [3] | Potency [4] | Potency [5] | Potency [6]

CCOC(=O)CCN1C(=O)[C@@H]2[C@H]3[C@H](O)[C@H](O)CC(=NO[C@@H]4O[C@H](COC(C)=O)[C@@H](OC(C)=O)[C@H](OC(C)=O)[C@@H]4OC(C)=O)[C@H]3CC[C@H]2C1=O
inactive: Potency [1] | Potency [2] | Potency [3] | Potency [4] | Potency [5] | Potency [6]

CC1=C[C@@H](C)OC2(C1)C(=O)N(CC1CC1)c1cccc(Br)c12 (some centres undefined)
inactive: Potency [1] | Potency [2] | Potency [3] | Potency [4] | Potency [5] | Potency [6]

C=CC1=C2C=C(C3CC3)N(C(CO)CO)C=C2C(=O)C(C)(OC(=O)c2ccco2)C1=O (centres undefined)
inactive: Potency [1] | Potency [2] | Potency [3] | Potency [4] | Potency [5] | Potency [6]

COCCN1C(=O)NC(c2cccc(C(F)(F)F)c2)C(C(=O)OC)=C1C (centres undefined)
inactive: Potency [1] | Potency [2] | Potency [3] | Potency [4] | Potency [5] | Potency [6]

O=C1[C@H]2[C@@H]3[C@@H](O)[C@H](O)CC(=NOCc4ccccc4)[C@@H]3CC[C@H]2C(=O)N1C[C@@H]1CCCO1
inactive: Potency [1] | Potency [2] | Potency [3] | Potency [4] | Potency [5] | Potency [6]

COC(=O)[C@H](C=C[C@H](C)Cc1cc(Br)cc(OCc2ccccc2)c1OC)OCc1ccccc1
inactive: Potency [1] | Potency [2] | Potency [3] | Potency [4] | Potency [5] | Potency [6]

COC(=O)c1nnc(SC)nc1C(=O)OC
inactive: Potency [1] | Potency [2] | Potency [3] | Potency [4] | Potency [5] | Potency [6]

C=CC1=C2C=C(C3CC3)N(Cc3ccc4c(c3)OCO4)C=C2C(=O)C(C)(OC(=O)c2ccco2)C1=O (centres undefined)
inactive: activity, negative = inhibition [1] 4.05% [at 1.12 µM] | Potency [2] | Potency [3] | Potency [4] | Potency [5] | Potency [6]

COCC1=Cc2cc3c(cc2C(C(C(=O)OC)C(=O)OC)N1C(=O)OC)OCO3 (centres undefined)
inactive: Potency [1] | Potency [2] | Potency [3] | Potency [4] | Potency [5] | Potency [6]

C=CCOC(=O)C(C(C)=O)[C@@H](NC(=O)OC)c1ccco1 (some centres undefined)
inactive: Potency [1] | Potency [2] | Potency [3] | Potency [4] | Potency [5] | Potency [6]

CC(=O)C1=C(C)N(Cc2ccccc2)C(=O)NC1c1ccco1 (centres undefined)
inactive: Potency [1] | Potency [2] | Potency [3] | Potency [4] | Potency [5] | Potency [6]

CCN1C(=NCCc2c[nH]c3ccccc23)NC(c2ccccc2)C(C(=O)OC)=C1C (centres undefined)
inactive: Potency [1] | Potency [2] | Potency [3] | Potency [4] | Potency [5] | Potency [6]

COC(=O)N[C@@H](c1cccc(F)c1)C(C(C)=O)C(=O)OC (some centres undefined)
inactive: Potency [1] | Potency [2] | Potency [3] | Potency [4] | Potency [5] | Potency [6]

CC1(OC(=O)C2CCCC2)C(=O)C=C2C=C(c3ccc(C#N)cc3)OC=C2C1=O (centres undefined)
inactive: Potency [1] | Potency [2] | Potency [3] | Potency [4] | Potency [5] | Potency [6]

COC(=O)CC=C[C@H](C)[C@@H](OCc1ccccc1Br)C(C)C
inactive: Potency [1] | Potency [2] | Potency [3] | Potency [4] | Potency [5] | Potency [6]

C=CCOC(=O)N[C@H](c1cccc(OC)c1)[C@H](C)C=CCC(=O)OC
inactive: Potency [1] | Potency [2] | Potency [3] | Potency [4] | Potency [5] | Potency [6]

COCCN1C(=O)CC[C@@]23C1=NC(C(=O)OC)=C(C(=O)OC)[C@@H]2N(C)c1ccccc13
inactive: Potency [1] | Potency [2] | Potency [3] | Potency [4] | Potency [5] | Potency [6]

CC1(OC(=O)c2ccc(Cl)nc2)C(=O)C=C2C=C3CCCN3C=C2C1=O (centres undefined)
inactive: Potency [1] | Potency [2] | Potency [3] | Potency [4] | Potency [5] | Potency [6]

Cc1ccc(S(=O)(=O)OCCc2ccccc2)cc1
inactive: Potency [1] | Potency [2] | Potency [3] | Potency [4] | Potency [5] | Potency [6]

C=C(C(=O)OCC)C(=O)c1ccccc1
inactive: Potency [1] | Potency [2] | Potency [3] | Potency [4] | Potency [5] | Potency [6]

COC(=O)CCCC1=CC2=CC(=O)C(C)(OC(=O)c3cccs3)C(=O)C2=CN1CCCOC(C)C (centres undefined)
inactive: Potency [1] | Potency [2] | Potency [3] | Potency [4] | Potency [5] | Potency [6]

COc1ccc2c(c1)CO[C@H]([C@H](O)COC(C)=O)[C@H]2C=Cc1ccccc1
inactive: Potency [1] | Potency [2] | Potency [3] | Potency [4] | Potency [5] | Potency [6]

COC1=C[C@H](C(=O)NCc2ccccc2)[C@@]2(C)Cc3ccccc3[C@@H]2CC1=O
inactive: Potency [1] | Potency [2] | Potency [3] | Potency [4] | Potency [5] | Potency [6]

CN1c2ccccc2[C@@]2(O)C(=O)[C@@]1(C)[C@@H]1C=CCC[C@H]12
inactive: Potency [1] | Potency [2] | Potency [3] | Potency [4] | Potency [5] | Potency [6]

c1ccc(-c2nc(-c3ccccc3)c(Nc3ccc4ccccc4c3)o2)cc1
inactive: Potency [1] | Potency [2] | Potency [3] | Potency [4] | Potency [5] | Potency [6]

COC(=O)NC(c1ccc2c(c1)OCO2)C(C(=O)OC)C(=O)OC (centres undefined)
inactive: Potency [1] | Potency [2] | Potency [3] | Potency [4] | Potency [5] | Potency [6]

CCCCC1=CC2=C(c3ccco3)C(=O)C(C)(OC(=O)c3ccc(OC)cc3)C(=O)C2=CN1Cc1ccccc1 (centres undefined)
inactive: Potency [1] | Potency [2] | Potency [3] | Potency [4] | Potency [5] | Potency [6]

COC[C@@H](O)[C@H]1OCc2cccc(OC)c2[C@H]1C=Cc1ccccc1
inactive: Potency [1] | Potency [2] | Potency [3] | Potency [4] | Potency [5] | Potency [6]

C=CCN1C=C2C(=O)C(C)(OC(=O)c3ccc(OC)cc3)C(=O)C(c3ccco3)=C2C=C1CCCC (centres undefined)
inactive: Potency [1] | Potency [2] | Potency [3] | Potency [4] | Potency [5] | Potency [6]

CCOC(=O)N1C2=NC(C(=O)OC)=C(C(=O)OC)[C@@H]3Nc4ccccc4[C@]23C[C@H]1C(=O)OC
inactive: activity, negative = inhibition [1] -0.255% [at 1.12 µM] | Potency [3] | Potency [4] | Potency [5] | Potency [6]
1.9 µM (active) and inactive: Potency [2]

CC(=O)OC[C@H]1O[C@H](CC=NOC[C@@H](O)COCc2ccco2)C=C[C@H]1OC(C)=O
inactive: Potency [1] | Potency [2] | Potency [3] | Potency [4] | Potency [5] | Potency [6]

CC(=O)OC[C@H]1O[C@H](C#Cc2ccc(F)cc2F)C=C[C@H]1OC(C)=O
inactive: Potency [1] | Potency [2] | Potency [3] | Potency [4] | Potency [5] | Potency [6]

CCOC(=O)CN1C(=O)NC(c2cccc(F)c2)C(C(=O)OC)=C1C (centres undefined)
inactive: Potency [1] | Potency [2] | Potency [3] | Potency [4] | Potency [5] | Potency [6]

C[C@@H]1CC2=CCCC2[C@]2(O1)C(=O)Nc1cccc(Br)c12 (some centres undefined)
inactive: Potency [1] | Potency [2] | Potency [3] | Potency [4] | Potency [5] | Potency [6]

COC(=O)N1C2=C(c3ccccc3[C@@H]1CC(=O)O)[C@@H]1O[C@@H](C2)c2ccccc21
inactive: Potency [1] | Potency [2] | Potency [3] | Potency [4] | Potency [5] | Potency [6]

CCN1C(=NCc2cc(OC)c(OC)c(OC)c2)NC(c2ccccc2)C(C(=O)OC)=C1C (centres undefined)
inactive: Potency [1] | Potency [2] | Potency [3] | Potency [4] | Potency [5] | Potency [6]

C=CCOC(=O)C(C(C)=O)[C@@H](NC(=O)OC)c1cccc(C)c1 (some centres undefined)
inactive: Potency [1] | Potency [2] | Potency [3] | Potency [4] | Potency [5] | Potency [6]

COC(=O)C1=C2C=C(C)CC(C)N2C(=O)NC1c1ccccc1 (centres undefined)
inactive: Potency [1] | Potency [2] | Potency [3] | Potency [4] | Potency [5] | Potency [6]

CCOC(=O)C1=CN(CCc2cn(Cc3ccccc3)nn2)C(=O)NC1c1ccccc1 (centres undefined)
inactive: Potency [1] | Potency [2] | Potency [3] | Potency [4] | Potency [5] | Potency [6]

O=C(C=Cc1ccccc1)c1ccccc1O
inactive: Potency [1] | Potency [2] | Potency [3] | Potency [4] | Potency [5] | Potency [6]

O=C(C=Cc1cccc([N+](=O)[O-])c1)c1ccccc1
active: Potency [6] 2990 nM
inactive: Potency [1] | Potency [2] | Potency [3] | Potency [4] | Potency [5]

C=CCOC(=O)[C@H](O)[C@@H](O)C(=O)OCC=C
inactive: Potency [1] | Potency [2] | Potency [3] | Potency [4] | Potency [5] | Potency [6]

C=CC1=C2C=C(C3CC3)N(CC3CC3)C=C2C(=O)C(C)(OC(=O)c2ccco2)C1=O (centres undefined)
inactive: Potency [1] | Potency [2] | Potency [3] | Potency [4] | Potency [5] | Potency [6]

CCN1C(=O)N[C@@H](CCc2ccccc2)[C@@H](C(=O)OC)[C@H]1C
inactive: activity, negative = inhibition [1] 2.52% [at 1.12 µM] | Potency [2] | Potency [3] | Potency [4] | Potency [5] | Potency [6]
